This note sets out measurements from PubChem BioAssay AID1508600 (Functional Genomics Laboratory (NCATS/FGL), 2020).

Out of some 53,000 sequences screened, about 3,700 (7%) were called active.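 Rule for the calls: active = gene knockdowns whose robust z-score for IL-1 alpha signal is at least 2 or at most -2, so actives lie on both sides; inactive = the rest.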 Only a selection was taken, and actives are over-represented in it overall.

The nature of the assay: Components of the Cytosolic LPS Sensing Pathway: Gene Identification via Genome-wide siRNA Screen.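 Note: robust z of the log signal after scaling to non-targeting control siRNA wells of the plate.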 Particulars: RAW264.7 macrophages, IL-1a HTRF, actives lie on both sides, screened at 100 nM (by protocol), cells primed 5 h with Pam3CSK4 first. In a few lines:
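Knockdown: 100 nM siRNA, 48h, RAW264.7. Stimulation: Pam3CSK4 5 h, then LipidA via TransIT-TKO 24 h. Output: supernatant IL-1a HTRF, negative-control-normalized, log robust z-score; viability by CellTiter-Glo.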
(In TR-FRET formats the signal depends on donor and acceptor labels being close together.)
As to GGCAAGGAGGAUGACAAAATT against Rnf113a2, the z-score was 0.416 (inactive).
In the case of GAUCUUCCUGACAGUGGUGTT against Psors1c2 it was -0.15 (inactive); in that of AACCAGUCCUUGAAAAGAGTT against Olfr128, -1.01 (inactive); in that of GCUUCAAGCCAUCCGAAUATT against Cfap36, 0.886 (inactive).
With GGAGAAAGAUGGCAUAAUGTT against Slitrk6, the z-score is -0.595 (inactive).
“GGAGAAAAGGGUGCUGAAGTT against Ybx3”: the z-score was 2.85 (active).
In the case of GGUAAGGUUACAGCACUGATT against Chac2 it was -0.489 (inactive); in that of GGAAUGCUACAACUCAAAATT against Ptk2, -0.861 (inactive).
In the case of GGUAGUUCAGAUCUGAUUUTT against Svep1 it was 0.599 (inactive); in that of GGUUUUAAGUUCUAGGGAATT against Olfr1288, -0.599 (inactive); in that of CCCUAACAUUGAGAUGAUUTT against Peg10, -0.369 (inactive).
In the case of CGCAGAAAGAGCAUCAGAUTT against Atg9a it was -2.42 (active); in that of CCGACGAUUCCUGAAGCUATT against Tada3, -0.275 (inactive).
Consider CCGGAUGUGCCUUGUCUACTT against Ckap5, for which the z-score was -1.58 (inactive).
For AGUUAGCCUUGAGGAGAAUTT against Olfr1512, the z-score is 0.503 (inactive).
In the case of GAAAGUUUACGGGAAAUCUTT against Klf13 it was 2.04 (active); in that of GCAGUUGAAUAUCAGACUGTT against Obox5, -0.973 (inactive); in that of GGAGGACUAGUUGUGACUUTT against Aldh1a1, -0.384 (inactive).
Regarding GGUAUUGGGUUCCAUUAUATT against Mcmdc2, the z-score is -0.197 (inactive).
In the case of GGCCUAUAAUUUCUUUACGTT against Cc2d2a it was -0.823 (inactive); in that of GGAACUGGAAAACUUCAAATT against Mrvi1, 1.04 (inactive); in that of CCCACUUUGAGGAAAGCUATT against Itprip, -2.46 (active).
As to GGUACAGACCUUUGAAAUATT against Apobec2, the z-score is -0.125 (inactive).
In the case of GCGAAAGACGAUCAAAACCTT against Scn1a it was 0.841 (inactive); in that of GGAAGAAAAAAACUUCGUUTT against Gabrg3, 0.186 (inactive).
In the case of GCAGAAGAAGAAGGGUUCCTT against Emx1 it was 3.59 (active); in that of GGAAAUUAAACAGAAACAGTT against Ube2j2, -0.471 (inactive).
In the case of “GGCAGUAUUGACUCCUACCTT against 6430548M08Rik” it was -0.973 (inactive); in that of GGCUGAAGUUACUUUGGAUTT against Nup98, -2.03 (active).
For the sequence GGUUUGAGAAUUUGAAGGUTT against Map2k3os, the z-score is 0.273 (inactive).
In the case of “GGAGAAAGUGGACAGGGCUTT against Jph4” it was 0.00563 (inactive); in that of GUCCUAAAACGAGUGAGAGTT against Trib3, -0.793 (inactive); in that of GGAGCUGAUAAGAAAACUATT against Gbp2, 0.486 (inactive).
As to GGAAUCGAGAUAUAAAAGGTT against Olfr352, the z-score is -1.29 (inactive).
In the case of GGUGGUCUGAUCGUAGACATT against Lrrc61 it was 0.672 (inactive); in that of GACCACACUCAUCCAGGCUTT against Gtpbp6, 0.817 (inactive).
On to GGUGUGUAUGGUGCUAGGATT against Olfr1507, for which the z-score is -2.43 (active).
In the case of GGAGAGCAUGUGACCAAAATT against Safb2 it was 0.758 (inactive); in that of GCAGAGGCUCUCCUUAUAGTT against Ccser2, 0.747 (inactive).
In the case of GGCUGUAUACCAAUAAAAATT against B4galt6 it was -0.855 (inactive); in that of CCUGCACUACUGGAUUGGATT against Vill, 0.265 (inactive).
In the case of GCUACUAAACAAGCCGGCATT against Msl1 it was 0.341 (inactive).
Consider CUUACGAUACAUAAGAGAATT against Zfp457, for which the z-score was 0.364 (inactive).
In the case of GGUUCUUGUUUUUACCCGCTT against Fam187b it was 1.19 (inactive); in that of GGUCAUUGUCAAAGUCAAGTT against Nutm1, 2.4 (active); in that of GCUGUUCAUAUAUCUUGCUTT against Olfr1386, 1.17 (inactive).
In the case of GCUGAAGACACUCUGUGAATT against Ehbp1l1 it was -1.7 (inactive); in that of “GGGUGAUAAAUGUUUGAAUTT against Vmn1r45”, 0.338 (inactive).
In the case of GCAUUACACUUAACUGACGTT against Zfp652 it was -1.28 (inactive); in that of GGGCCUUACGUCAUUCUCUTT against Dnajb7, -0.319 (inactive).
On to GGUGUUUGGGCGGUUUGAATT against Snx15, for which the z-score was -2.25 (active).
In the case of GGCCUUCACGUCUGGAAAUTT against Cnot10 it was -0.163 (inactive); in that of GGUUGUACUGAGUAGCUGGTT against Slc7a4, 0.997 (inactive).
In the case of GGGCUAGAUGAAUUUUUGATT against Aplnr, the z-score was -0.181 (inactive).
In the case of CCUAGGUGUCGUACACAAATT against Galns it was 2.45 (active); in that of GCCAUUCUAGGAACUCUGATT against Thrap3, -1.3 (inactive); in that of GCUUUGAAAUCUGAAUCAGTT against Terf2, 2.06 (active).
In the case of GGCUUCAGCAAAGACAAUGTT against Ache it was -1.07 (inactive).
In the case of GCUCCUAUUACUGAAUUUATT against Olfr749 it was -0.445 (inactive).
Consider GGAAGAAAUGCAUAAUGCATT against Mesd, for which the z-score is 0.236 (inactive).
In the case of CUUUGUCAGCCAUGUAUCCTT against Tas2r104 it was 0.468 (inactive).
In the case of GGACAAGAAUUGGAACAAATT against Zfp84 it was 1.43 (inactive).
In the case of GGUCUAGCUCUGAAACAUCTT against Pms2 it was 2.27 (active); in that of GGAAAUUCACAAACAUGGATT against Gins3, -1.76 (inactive); in that of GGCUUGAAGCCCUAGUACUTT against Prss30, 2.46 (active).
Regarding CGACUUGAUUUCAAAACAUTT against Fbxl13, the z-score is -0.981 (inactive).
In the case of GGCUACGUGAAGGAACAGUTT against Rps10 it was 0.397 (inactive).
In the case of GGAAACCAUUGAAGAUGUUTT against Psmd13 it was -1.2 (inactive).
In the case of GUGUGCUUGAUGGAGACCATT against Riiad1 it was 2.25 (active); in that of GCUAUAGAUUGGCUUUAUGTT against Depdc1a, 0.727 (inactive); in that of GGAGUUGCCUCUGAAGACCTT against Ccm2l, 0.797 (inactive).
Turning to GGAGUAGCUGUACUCAACATT against Olfr790, the z-score was -0.246 (inactive).
In the case of GCUGUGAAGAAUCAGAUAGTT against Aatf it was -0.155 (inactive); in that of GGUAAUGGGACUUGGUAGGTT against Olfr1338, -0.056 (inactive); in that of GCUUGGACUGGAGUGAAGCTT against Map6d1, -2.4 (active).
In the case of GCUUCAGACGUAAUUUACUTT against Morc1 it was 0.751 (inactive).
For GGAUUUGAGUUGAAGCGUGTT against Zscan20, the z-score is -0.129 (inactive).
In the case of CCACUUUCAACCUGACCGUTT against Pcdhac2 it was 0.345 (inactive).
As to GGUGCUUUCUGGAUGAAGATT against Akirin1, the z-score is -0.282 (inactive).
“GCUGGCAGUUUGUAAGUAGTT against Faxc”: the z-score was -0.653 (inactive).
In the case of GGAUGAAGAGAAAGUUCUATT against Mak it was 2.49 (active).
In the case of GGCCAUUUUGGAUCAUACATT against Actl6a it was -1.06 (inactive); in that of GCAUGAAGUUGCACAUCCCTT against Cox8b, -0.42 (inactive); in that of GGAGAAAGAUGUUUACCGATT against Hyal2, -0.533 (inactive).
In the case of CCUUCAGUGGUUUGAACCGTT against Dnd1 it was 2.59 (active); in that of GCUACCUCAACAUGGAUGCTT against Pcca, 1.16 (inactive); in that of CCGCUCACUUCUUGAAUAUTT against Rnf125, 0.388 (inactive).
Regarding GGUUUUAGAAUUCUGGACGTT against Plppr2, the z-score is 0.243 (inactive).
In the case of GAUCUUUCGACACAUCACCTT against Cyp4a12a it was -2.02 (active); in that of GGAAAGUGACUGCAUGUUCTT against Pgp, -1.3 (inactive); in that of GGUUUAUGACAAACUGAAATT against Enpp4, -0.0826 (inactive).
In the case of GGAAGAUUUCUUCAAACGCTT against Lhx4 it was -0.167 (inactive); in that of GGUAACUGAUUGCUUAGAUTT against Smndc1, 0.836 (inactive); in that of CCUGAAGAGGAUGAUAUGGTT against Fam221a, 0.144 (inactive).
In the case of GGGUAUAGAAUGAUUAUGGTT against Ly6g2 it was -2.39 (active); in that of GGUAGACUGAACUUCAGCATT against Larp6, -1.31 (inactive).
Regarding GCAAGAACAUUAUGAAAGUTT against Epb41, the z-score was 0.905 (inactive).
As to GGCUACCCUUUUGAACCUCTT against Psmd3, the z-score is -2.81 (active).
As for GCUGCCUCAUUUCUGGAUGTT against Klk11, the z-score was 1.1 (inactive).
In the case of GCUACCUCUUGCAUGGGAGTT against Bivm it was -0.0737 (inactive); in that of GGAAUGAGAAGAGAGGAUCTT against Rpp25, -0.239 (inactive); in that of GCAUACCUAUUCACGUACGTT against Slc7a4, -0.475 (inactive).
In the case of GCAUUUCUACUGGAUUGUGTT against Luc7l2 it was 0.0609 (inactive); in that of GCCUUAUCCAUAUCGACUATT against Arrdc1, 0.831 (inactive).
Take GGGCCCAUUUUCAGAAAUGTT against Tagln3: the z-score was 0.0546 (inactive).
In the case of GGGUCACACUUCAUGGCUUTT against Pofut1 it was -2.07 (active).
As to GGAAAGAUGAGACCACCCGTT against Stau1, the z-score is -0.582 (inactive).
